This note sets out measurements from ChEMBL document CHEMBL3988442, “University of Dundee, Small-Polar-MMV Screening Library” (2021).

Molecules are shown by their SMILES. For some assays here: Results with a measured potency or affinity are listed apart.

Parameters in all cases: scale not given: direction of the effect not stated beside the values
In assay [1] the target is Protein translocase subunit SecA (Escherichia coli (strain K12)) (UniProt P10408). The experiment in a line: Assay to Identify E. coli SecA ATPase Inhibitors. It is filed as functional. As to conditions: 30 µM.
Assay [2] addresses T1, Ubiquitin-activating enzyme e1, putative (Leishmania donovani (strain BPK282A1)) (UniProt E9BSI1).
T1 sequence (whole entry): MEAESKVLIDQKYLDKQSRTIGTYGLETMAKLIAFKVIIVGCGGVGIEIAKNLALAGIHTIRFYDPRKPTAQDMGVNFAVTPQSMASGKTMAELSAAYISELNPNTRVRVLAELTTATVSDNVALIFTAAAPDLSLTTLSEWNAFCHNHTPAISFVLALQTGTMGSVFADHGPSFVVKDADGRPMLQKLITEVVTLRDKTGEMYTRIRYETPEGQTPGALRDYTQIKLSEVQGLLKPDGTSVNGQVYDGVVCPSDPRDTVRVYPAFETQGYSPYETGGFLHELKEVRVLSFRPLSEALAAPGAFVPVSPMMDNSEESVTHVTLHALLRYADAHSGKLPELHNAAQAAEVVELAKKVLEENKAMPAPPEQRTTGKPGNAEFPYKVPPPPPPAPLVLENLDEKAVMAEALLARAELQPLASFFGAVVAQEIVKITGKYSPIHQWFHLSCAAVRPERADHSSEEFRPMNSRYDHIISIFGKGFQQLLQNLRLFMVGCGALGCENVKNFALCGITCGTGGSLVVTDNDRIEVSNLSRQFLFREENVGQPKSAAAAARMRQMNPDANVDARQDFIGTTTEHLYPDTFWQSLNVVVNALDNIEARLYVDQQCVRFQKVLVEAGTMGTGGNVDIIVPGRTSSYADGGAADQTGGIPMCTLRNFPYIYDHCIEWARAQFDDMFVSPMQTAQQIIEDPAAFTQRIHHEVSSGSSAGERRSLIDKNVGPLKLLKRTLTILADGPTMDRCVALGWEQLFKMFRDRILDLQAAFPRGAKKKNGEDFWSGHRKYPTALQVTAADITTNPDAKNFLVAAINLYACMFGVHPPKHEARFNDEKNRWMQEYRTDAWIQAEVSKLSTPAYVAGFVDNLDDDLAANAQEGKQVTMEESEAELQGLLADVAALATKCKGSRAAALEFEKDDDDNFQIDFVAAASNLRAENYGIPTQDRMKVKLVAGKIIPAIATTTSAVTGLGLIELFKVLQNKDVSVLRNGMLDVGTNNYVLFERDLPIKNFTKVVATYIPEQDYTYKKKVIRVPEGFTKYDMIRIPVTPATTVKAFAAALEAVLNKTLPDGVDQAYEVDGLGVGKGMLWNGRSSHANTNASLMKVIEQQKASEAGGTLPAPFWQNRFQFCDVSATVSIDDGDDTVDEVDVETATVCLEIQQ
Kind of assay: Leishmania donovani Ubiquitin Activating Enzyme (LdE1). Type of assay: functional. The conditions noted are these: 30 µM.

Assay [3] addresses T2, Aspartate--tRNA(Asp/Asn) ligase (Mycobacterium tuberculosis (strain ATCC 25618 / H37Rv)) (UniProt P9WFW3).
T2 sequence (whole entry): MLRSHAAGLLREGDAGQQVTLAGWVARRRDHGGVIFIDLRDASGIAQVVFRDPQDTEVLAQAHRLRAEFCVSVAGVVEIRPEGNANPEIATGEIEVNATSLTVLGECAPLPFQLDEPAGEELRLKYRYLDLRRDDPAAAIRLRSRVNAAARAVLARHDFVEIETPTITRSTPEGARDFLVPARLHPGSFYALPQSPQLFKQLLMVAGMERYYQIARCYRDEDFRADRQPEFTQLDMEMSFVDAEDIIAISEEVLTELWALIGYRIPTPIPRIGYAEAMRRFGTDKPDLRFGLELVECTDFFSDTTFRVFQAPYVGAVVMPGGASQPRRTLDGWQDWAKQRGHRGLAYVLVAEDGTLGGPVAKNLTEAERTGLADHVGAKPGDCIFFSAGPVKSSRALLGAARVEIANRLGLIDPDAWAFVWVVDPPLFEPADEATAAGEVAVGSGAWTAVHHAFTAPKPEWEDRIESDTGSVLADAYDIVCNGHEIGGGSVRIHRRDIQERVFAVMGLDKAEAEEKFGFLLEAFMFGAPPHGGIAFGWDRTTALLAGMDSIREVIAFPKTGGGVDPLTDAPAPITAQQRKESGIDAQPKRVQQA
Kind of assay: Assay for Asp RNA synthetase-1 from Mycobacterium tuberculosis. Type of assay: functional. The conditions noted are these: 30 µM.

The target in assay [4] is AMP-activated protein kinase, AMPK (Homo sapiens) (UniProt P54646+O43741+P54619+Q9UGJ0+Q9Y478+Q13131+Q9UGI9). The experiment in a line: AMP-dependent Kinase enzyme assay. An in vitro enzyme assay that detects ADP turnover that is directly proportional to AMPK activity. This uses naive AMPK that is activated during the assay with MK-8722. Type of assay: functional. As to conditions: 30 µM.

Assay [5] deals with Sialic acid-binding Ig-like lectin 9 (Homo sapiens) (UniProt Q9Y336). The experiment in a line: Hs-Siglec9 ALPHAscreen SOP 20170721. As to conditions: 10 µM.
For another assay, the system named is Trypanosoma cruzi. The experiment in a line: Trypanosoma cruzi phosphomannomutase and mannose-1-phosphate guanylyltransferase assay. It is filed as functional. As to conditions: 10 µM.
Assay [6] deals with T3, Arginase-2, mitochondrial (Homo sapiens) (UniProt P78540).
T3 sequence (whole entry): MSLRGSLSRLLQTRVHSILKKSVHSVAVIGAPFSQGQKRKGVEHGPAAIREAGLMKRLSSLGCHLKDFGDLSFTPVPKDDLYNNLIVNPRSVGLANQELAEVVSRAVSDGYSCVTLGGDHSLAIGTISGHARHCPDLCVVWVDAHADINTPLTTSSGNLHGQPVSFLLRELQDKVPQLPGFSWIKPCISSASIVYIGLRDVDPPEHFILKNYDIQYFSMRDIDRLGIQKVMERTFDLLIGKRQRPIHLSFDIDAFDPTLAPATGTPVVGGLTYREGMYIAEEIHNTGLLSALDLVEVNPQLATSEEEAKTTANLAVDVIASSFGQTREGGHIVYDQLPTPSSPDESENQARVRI
Kind of assay: in vitro enzyme assay to detect the production of urea directly proportional to the activity of Arginase II. Further: in the data most compounds retested in dose-response had high values. As to conditions: 33.3 µM. Type of assay: functional.

Assay [7] addresses T4, Proteasome subunit beta (Trypanosoma cruzi) (UniProt O96673).
T4 sequence (whole entry): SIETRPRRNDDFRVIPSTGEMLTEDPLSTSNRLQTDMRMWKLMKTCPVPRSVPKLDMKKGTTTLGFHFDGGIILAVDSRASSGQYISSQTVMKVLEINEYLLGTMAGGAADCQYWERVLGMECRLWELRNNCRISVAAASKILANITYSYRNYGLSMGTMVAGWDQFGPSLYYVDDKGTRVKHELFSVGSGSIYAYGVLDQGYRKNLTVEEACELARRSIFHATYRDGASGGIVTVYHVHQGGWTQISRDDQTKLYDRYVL
Kind of assay: Trypanosoma cruzi proteasome chymotrypsin-like activity (TcProtChymo) assay. Further: in the data most compounds retested in dose-response had high values. It is filed as functional. As to conditions: 9.37 µM.

The next assay is filed under the species Homo sapiens. The experiment in a line: To identify inhibition of the IFN signalling (Jak-Stat) pathway via expression of an eGFP reporter gene under the control of an IFN-stimulated response element (ISRE) containing MxA promoter. As to conditions: 30 µM. Type of assay: functional. In general terms: A reporter such as luciferase makes a cellular process visible.

Assay [8] has as its target Shiga toxin 2 (Escherichia coli O157:H7) (UniProt P09385+P09386). The experiment in a line: E. coli 0.157:H7 Shiga Toxin SOP - stx2 screening assay. It is filed as functional. The conditions noted are these: 30 µM.
Assay [9] addresses T5, Tyrosyl-tRNA synthetase, putative (Trypanosoma cruzi (strain CL Brener)) (UniProt Q4DSP6).
T5 sequence (whole entry): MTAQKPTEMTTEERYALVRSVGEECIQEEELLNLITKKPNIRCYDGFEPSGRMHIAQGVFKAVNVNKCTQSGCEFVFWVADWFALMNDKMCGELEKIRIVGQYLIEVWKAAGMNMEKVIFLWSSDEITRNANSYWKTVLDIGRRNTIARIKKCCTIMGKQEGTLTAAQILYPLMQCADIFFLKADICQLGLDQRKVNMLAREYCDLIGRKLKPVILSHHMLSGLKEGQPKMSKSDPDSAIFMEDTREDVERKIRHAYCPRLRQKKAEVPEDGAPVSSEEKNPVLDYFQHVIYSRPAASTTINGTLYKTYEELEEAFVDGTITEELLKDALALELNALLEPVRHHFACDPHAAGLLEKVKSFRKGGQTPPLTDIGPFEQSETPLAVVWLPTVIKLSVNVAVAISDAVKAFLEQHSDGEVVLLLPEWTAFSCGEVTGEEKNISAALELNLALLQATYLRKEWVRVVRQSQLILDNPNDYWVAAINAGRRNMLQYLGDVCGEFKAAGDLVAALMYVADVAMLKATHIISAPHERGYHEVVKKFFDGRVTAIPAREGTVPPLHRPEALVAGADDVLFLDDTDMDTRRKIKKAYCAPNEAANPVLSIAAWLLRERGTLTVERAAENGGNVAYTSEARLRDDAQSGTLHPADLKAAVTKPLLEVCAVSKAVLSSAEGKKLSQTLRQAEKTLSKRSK
The experiment in a line: Trypanosoma cruzi tyrosyl tRNA synthetase (TcYRS) _High Tyrosine SOP. Further: in the data most compounds retested in dose-response had high values. As to conditions: 30 µM. It is filed as functional.

The target in assay [10] is T5, Tyrosyl-tRNA synthetase, putative (Trypanosoma cruzi (strain CL Brener)). Kind of assay: Trypanosoma cruzi tyrosyl tRNA synthetase (TcYRS) SOP. It is filed as functional. As to conditions: 30 µM.
The target in assay [11] is Chromo domain-containing protein 1 (Saccharomyces cerevisiae (strain ATCC 204508 / S288c) (Baker's yeast)) (UniProt P32657). The experiment in a line: ScCHD-1 Enzyme Inhibition Assay. Further: in the data most compounds retested in dose-response had high values. It is filed as functional. As to conditions: 30 µM.
Chromo domain-containing protein 1 (Saccharomyces cerevisiae (strain ATCC 204508 / S288c) (Baker's yeast)), sequence (P32657 whole entry, the tested form may be a part): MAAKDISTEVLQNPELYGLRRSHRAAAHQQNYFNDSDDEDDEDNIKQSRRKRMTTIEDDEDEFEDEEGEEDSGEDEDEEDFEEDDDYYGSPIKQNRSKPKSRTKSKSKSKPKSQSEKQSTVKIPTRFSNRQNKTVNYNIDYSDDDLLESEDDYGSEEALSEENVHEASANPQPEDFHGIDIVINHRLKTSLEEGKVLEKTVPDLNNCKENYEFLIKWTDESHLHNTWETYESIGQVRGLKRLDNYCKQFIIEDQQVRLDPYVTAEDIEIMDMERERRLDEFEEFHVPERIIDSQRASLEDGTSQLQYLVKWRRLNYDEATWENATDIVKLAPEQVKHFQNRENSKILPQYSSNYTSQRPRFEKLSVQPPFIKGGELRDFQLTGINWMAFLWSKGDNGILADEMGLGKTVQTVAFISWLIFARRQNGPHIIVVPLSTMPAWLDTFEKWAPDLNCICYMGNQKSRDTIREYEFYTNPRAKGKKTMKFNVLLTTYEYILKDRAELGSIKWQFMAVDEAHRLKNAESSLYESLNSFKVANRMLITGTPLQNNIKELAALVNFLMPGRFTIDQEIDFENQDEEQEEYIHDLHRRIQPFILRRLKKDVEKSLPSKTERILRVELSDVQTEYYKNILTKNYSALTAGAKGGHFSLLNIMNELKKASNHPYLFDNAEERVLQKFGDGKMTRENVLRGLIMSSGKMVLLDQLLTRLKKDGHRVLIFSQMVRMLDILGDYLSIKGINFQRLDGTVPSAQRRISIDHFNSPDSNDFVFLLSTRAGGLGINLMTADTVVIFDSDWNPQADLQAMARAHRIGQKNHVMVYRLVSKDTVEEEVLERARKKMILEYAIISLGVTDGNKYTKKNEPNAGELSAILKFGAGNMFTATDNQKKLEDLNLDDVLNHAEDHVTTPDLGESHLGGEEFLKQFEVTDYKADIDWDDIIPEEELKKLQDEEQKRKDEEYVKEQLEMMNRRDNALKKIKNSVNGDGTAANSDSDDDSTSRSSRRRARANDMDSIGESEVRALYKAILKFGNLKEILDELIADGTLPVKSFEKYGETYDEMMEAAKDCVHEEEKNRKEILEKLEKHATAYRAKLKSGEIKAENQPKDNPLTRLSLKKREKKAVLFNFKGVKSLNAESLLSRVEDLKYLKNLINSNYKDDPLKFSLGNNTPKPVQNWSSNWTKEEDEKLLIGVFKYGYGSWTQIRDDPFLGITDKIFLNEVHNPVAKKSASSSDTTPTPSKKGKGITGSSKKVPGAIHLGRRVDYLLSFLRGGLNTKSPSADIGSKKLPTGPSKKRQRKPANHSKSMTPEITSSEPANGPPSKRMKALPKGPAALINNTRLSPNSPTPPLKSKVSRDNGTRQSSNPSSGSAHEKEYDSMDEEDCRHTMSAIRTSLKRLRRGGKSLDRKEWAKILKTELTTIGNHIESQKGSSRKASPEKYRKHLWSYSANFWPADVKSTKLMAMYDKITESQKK

Sialic acid-binding Ig-like lectin 9 (Homo sapiens), sequence (Q9Y336 whole entry): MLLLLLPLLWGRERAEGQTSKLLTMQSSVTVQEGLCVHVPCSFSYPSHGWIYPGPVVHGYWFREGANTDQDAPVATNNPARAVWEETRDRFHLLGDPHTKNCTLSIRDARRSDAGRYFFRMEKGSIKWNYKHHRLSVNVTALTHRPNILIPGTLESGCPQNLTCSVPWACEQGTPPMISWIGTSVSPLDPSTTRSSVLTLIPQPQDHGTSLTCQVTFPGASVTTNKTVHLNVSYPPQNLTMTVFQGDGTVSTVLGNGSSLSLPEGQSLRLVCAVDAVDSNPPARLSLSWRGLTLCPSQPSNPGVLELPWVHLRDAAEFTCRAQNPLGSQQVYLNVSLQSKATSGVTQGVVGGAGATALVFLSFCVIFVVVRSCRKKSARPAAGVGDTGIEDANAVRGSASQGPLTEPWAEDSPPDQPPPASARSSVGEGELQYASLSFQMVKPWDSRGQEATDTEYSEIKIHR
Protein translocase subunit SecA (Escherichia coli (strain K12)), sequence (P10408 whole entry): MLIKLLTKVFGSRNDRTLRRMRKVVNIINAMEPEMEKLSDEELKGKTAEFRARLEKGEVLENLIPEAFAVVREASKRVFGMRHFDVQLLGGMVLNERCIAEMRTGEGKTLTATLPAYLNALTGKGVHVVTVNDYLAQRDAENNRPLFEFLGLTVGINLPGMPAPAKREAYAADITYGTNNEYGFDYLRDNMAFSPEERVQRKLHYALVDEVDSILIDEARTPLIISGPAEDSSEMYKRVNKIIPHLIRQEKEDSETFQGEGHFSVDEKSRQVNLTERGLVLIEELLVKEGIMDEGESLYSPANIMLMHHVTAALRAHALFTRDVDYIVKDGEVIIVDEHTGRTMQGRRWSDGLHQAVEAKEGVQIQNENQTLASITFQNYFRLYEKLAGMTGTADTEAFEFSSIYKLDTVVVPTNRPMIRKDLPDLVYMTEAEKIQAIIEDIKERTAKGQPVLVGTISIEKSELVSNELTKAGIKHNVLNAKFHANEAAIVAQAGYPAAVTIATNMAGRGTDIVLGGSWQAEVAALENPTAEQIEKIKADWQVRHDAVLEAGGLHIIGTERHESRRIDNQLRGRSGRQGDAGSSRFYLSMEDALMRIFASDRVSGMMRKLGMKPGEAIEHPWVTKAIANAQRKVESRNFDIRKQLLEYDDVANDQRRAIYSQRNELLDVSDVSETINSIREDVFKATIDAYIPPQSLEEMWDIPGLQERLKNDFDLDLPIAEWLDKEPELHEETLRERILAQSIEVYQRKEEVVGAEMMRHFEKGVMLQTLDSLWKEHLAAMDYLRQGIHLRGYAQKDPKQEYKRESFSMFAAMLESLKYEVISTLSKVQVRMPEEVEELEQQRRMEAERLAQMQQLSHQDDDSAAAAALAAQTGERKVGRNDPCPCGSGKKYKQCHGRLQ

Take `CNC(=O)[C@@]12CCCN(c3ncccn3)[C@@H]1CN(C)C2`: the Percent Effect in [1] was -7.94%; in [2] it was 5.2%; in assay [3] it was -0.539%; in assay [4], 20.5%; in [5], -6.43%; in the assay with Trypanosoma cruzi it was -6.21%. In addition, the Percent Effect in assay [6] is 4.52%; in [7], 9.4%; in the assay listed under Homo sapiens it was 14.9%; in assay [8] it was -9.88%; in assay [9], -4.23%; in [10], -1.28%. Moreover, the Percent Effect in assay [11] was -2.69%.

Regarding `Cc1ncccc1OCC(=O)N1CCN[C@H]2CS(=O)(=O)C[C@H]21`, the Percent Effect was -6.4% in assay [1]; 10.8% in assay [2]; 7.97% in [3]; -4.66% in [4]; 0.713% in assay [5]; 0.489% in the assay with Trypanosoma cruzi. Further, the Percent Effect in [6] was 4.71%; in [7], 14.2%; in the assay listed under Homo sapiens, -4.73%; in assay [8], 11.7%; in assay [9] it was 9.68%; in [10], 18.5%. In addition, the Percent Effect in [11] is -1.55%.

As to `O=C(NCc1ccccn1)[C@]12COC[C@H]1CN(C1CCC1)C2`, the Percent Effect was -2.39% in assay [1]; 18.7% in assay [2]; -4.34% in assay [3]; 0.454% in [4]; 0.409% in assay [5]; 3.86% in the assay on Trypanosoma cruzi. The Percent Effect is 85.8% in [6]; 10.9% in assay [7]; -5.18% in the assay listed under Homo sapiens; -15.4% in assay [8]; 3.12% in assay [9]; 10% in assay [10]. Further, the Percent Effect in assay [11] is -7.8%.

On to `Cc1ccc(CN2CCC3(CC2)C(=O)N(C)c2ccccc23)s1`, for which the Percent Effect is -4.09% in assay [1]; 8.11% in assay [2]; 7.84% in [3]; -1.34% in assay [4]; 6.95% in assay [5]; -0.781% in the assay on Trypanosoma cruzi. Besides, the Percent Effect in assay [6] is 2.08%; in [7], 16.8%; in the assay listed under Homo sapiens it was 20.4%; in assay [8], -2.26%; in assay [9], 7.92%; in [10], 11%. For the same compound, in assay [11], the Percent Effect was determined as 5.6%.

On to `c1cnc(NC[C@@H]2CCC[C@@H]3CN(Cc4cc[nH]n4)C[C@@H]32)nc1`, for which the Percent Effect is -1.01% in assay [1]; 10.8% in assay [2]; -0.521% in assay [3]; -5.7% in [4]; -5.33% in assay [5]; 5.66% with Trypanosoma cruzi. For the same compound, the Percent Effect in [6] is 4.17%; in [7], 7.69%; in the assay listed under Homo sapiens it was 6.51%; in assay [8], -15%; in [9], 10.9%; in assay [10], 15.8%. In addition, the Percent Effect in assay [11] is -6.02%.
